HepG2 viability – kills HepG2 cells in TGF-b inhibitor counter-screen | Potency, µM (highest dose often 46.1 µM), hits mostly cytotoxic | AID 588856 | hit rate 0.76% among 410,000 | HepG2 CAGA-GFP viability, ATP luminescence, 18 h
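HepG2 CAGA-GFP cells (1000/well, DMEM with 1% FBS) received compound, then TGF-beta at 500 pg/mL final, and were incubated 18 hours at 37 degrees C. Viability was read by CellTiter-Glo luminescence. Media-only wells were set as complete cell-killing and DMSO as no toxicity.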
ATXN2 expr inh – ATXN2 expression inhibition; hit rate 0.72% among 360,000; AID 1745845; Potency, µM (series often up to 57 µM), usual class: inhibitors; HEK-293 ATXN2-luciferase reporter, luminescence, 24 h; also: nearly all actives have a fitted effect of over 55% in size
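ATXN2-luciferase reporter cells (luciferase flanked by upstream and downstream ATXN2 gene portions) were treated 24 h at 37 °C with compounds at up to 57 uM. SteadyGlo luminescence gave expression; GF-AFC fluorescence gave viability.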
TGFb SMAD3 inh – blocks TGF-b signaling. HepG2 CAGA-GFP TGF-b/SMAD3 reporter, GFP fluorescence, 18 h; TGF-beta stimulated, 500 pg/mL final. Potency, µM (top dose mostly 46.1 µM), usual class: inhibitors. hit rate 1.2% among 410,000; also: nearly all actives have a fitted effect of over 65% in size
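HEPG2 CAGA-GFP cells (1000/well, DMEM with 1% FBS) were pre-incubated 2 h at 37 degrees C, given compound by pin tool, then stimulated with TGF-beta at 500 pg/mL final for 18 h before per-cell GFP fluorescence imaging.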
ATXN viability – reduces viability in counter-screen for ATXN expression inhibitors. hit rate 0.49% among 400,000. Potency, µM (highest dose often 56.7 µM), actives largely listed as cytotoxic. S2 cells (HEK-293 line with an ATXN2-luciferase reporter) viability, CellTiter-Fluor protease fluorescence, 24 h; also: nearly all actives have a fitted effect of over 40% in size
A number is an active result; n = inactive; u = inconclusive; x = no result shown; ! = repeats disagree; [ ] = remark or other dose. Hits are enriched below; roughly 2.3% of the tested compounds scored in any of these assays. Calls follow the shape of the dose curve; as a rule, active = well fitted curve in the direction sought with a large enough effect; inconclusive = small, poorly fitted or top-dose-only effect, or another doubt; inactive = no such curve, though single readings can be large; an effect the other way counts as inactive or inconclusive.

SMILES	HepG2 viability	ATXN2 expr inh	TGFb SMAD3 inh	ATXN viability
c1ccc2c(c1)OCC(C1=NCCN1)O2 (stereo not drawn)	n	u	u	12.6µM!
CNc1ccc2nc3ccccc3[n+](C)c2c1	n	x	n	10µM
Cc1ccc(/C=C/C2=NN(Cc3ccc(Cl)c(Cl)c3)C(=O)CC2)cc1	n	n	11.2µM	n
O=C(Cn1c(=O)oc2cc(S(=O)(=O)N3CCCCC3)ccc21)NCc1ccc(Cl)cc1	n	u	u	u
ClCCN(CCCl)c1ccc(/C=C/c2sc3ccccc3[n+]2CCCCI)cc1	n	x	u	x
c1ccc(CNc2c3c(nc4ccccc24)CCC3)cc1	n	17.8µM	u	u
C#C[C@]1(O)C=C[C@@H]2[C@@H]3CCC4=CC(=O)CC[C@@H]4[C@H]3CC[C@@]21CC	x	n	x	x
C[C@@H]1CN([C@H](C)CO)C(=O)CCCn2cc(nn2)CO[C@H]1CN(C)C(=O)Oc1cccc2ccccc12	10µM	n	u	n
CN(Cc1ccccc1)C(=O)c1ccc(NC(=O)C2CCN(C(=O)OC(C)(C)C)CC2)cc1	n	25.1µM	n	u
Cc1ccc(Cn2nc(C)c(C=O)c2Cl)cc1	n	n	n	u
C/C(=C\c1ccc(N(C)C)cc1)[N+](=O)[O-]	10µM	31.6µM	u	x
O=C(Oc1ccc([N+](=O)[O-])cc1)N1CCC(C(O)(c2ccc3c(c2)OCO3)c2ccc3c(c2)OCO3)CC1	x	n	x	x
CCOc1ccc(NC(=O)Cn2c(=O)oc3cc(S(=O)(=O)N4CCC(C)CC4)ccc32)cc1	n	u	u	n
CS(=O)(=O)c1ccc(C2=C(CNC(=O)c3ccc([N+](=O)[O-])cc3)[C@H]3CC[C@@H](C2)N3Cc2ccccc2)cc1	n	n	n	n
O=[N+]([O-])c1ccc(Cl)c([N+](=O)[O-])c1	7.08µM	u	5.01µM	17.8µM
CC1CCOC(=O)C=CC=CC(=O)OC2CC3OC4C5OC5(C)C(O)CC4(COC(=O)C1O)C2(C)C31CO1 (stereo not drawn)	n	0.267µM	0.282µM	0.267µM
CCc1ccc(-c2nc(CN3CCCC(C(=O)NCc4ccc(C)cc4)C3)c(C)o2)cc1 (stereo not drawn)	n	n	u	n
CC1=CC2OC3CC4OC(=O)C=CC=CC(=O)OCCC(C)C(O)C(=O)OCC2(CC1)C4(C)C31CO1 (stereo not drawn)	x	u	n	0.0844µM
COc1ccc(-c2c3c(=O)n(C)c(=O)n(C)c3c3n2-c2ccccc2NC3c2ccccc2OC)cc1 (stereo not drawn)	n	n	u	n
Oc1c(C(Nc2cccnc2)c2ccccc2F)ccc2cccnc12 (stereo not drawn)	n	x	u	x
CC1(C)CSC(=NCc2ccccc2)N1	n	x	8.91µM	n
O=C(NCC1=C(c2cccc3ccccc23)C[C@@H]2CC[C@H]1N2Cc1ccco1)c1ccc([N+](=O)[O-])cc1	n	u	u	14.1µM
CC(C)CC(=O)N(Cc1ccccc1)S(=O)(=O)c1ccc2c(c1)oc(=O)n2C	n	n	u	n
Oc1ccccc1-[n+]1c(-c2ccccc2)cc(-c2ccccc2)cc1-c1ccccc1	n	u	u	u
CNC(=O)Oc1cccc(-c2cn3cc(Cl)ccc3n2)c1	n	n	n	n
SMILES	HepG2 viability	ATXN2 expr inh	TGFb SMAD3 inh	ATXN viability
N#Cc1c(Br)n(C2OC(CO)C(O)C2O)c2ncnc(N)c12 (stereo not drawn)	n	2.51µM	u	u
COc1ccc(-c2cc(-c3ccccc3)[n+](C)c(-c3ccccc3)c2)cc1	n	8.91µM	u	n
COc1ccc(-[n+]2c(-c3ccccc3)cc(-c3ccc(C)cc3)cc2-c2ccccc2)cc1	n	u	7.08µM	u
CNCCC(Oc1ccc(C(F)(F)F)cc1)c1ccccc1 (stereo not drawn)	n	28.2µM!	n	31.6µM
O=C(NCCc1ccc(F)cc1)C(=O)NCC(c1cccs1)S(=O)(=O)c1ccc(Cl)cc1 (stereo not drawn)	n	u	n	u
N#CC(C#N)=Cc1ccc(C=C(C#N)C#N)cc1	25.1µM	u	u	u
Cc1sc2c(c1C)C(c1ccc(Cl)cc1)=N[C@@H](CC(=O)OC(C)(C)C)c1nnc(C)n1-2	x	n	x	x
CCCC1=Nc2cc(C(=O)NCCCN(CC)CC)ccc2Sc2ccccc21	n	31.6µM	u	u
Cc1ccccc1-[n+]1c(-c2ccccc2)cc(-c2ccccc2)cc1-c1ccccc1	n	u	u	12.6µM
CNC(=O)Oc1ccc(-c2cn3cc(C)ccc3n2)cc1	n	8.91µM	n	n
CC(O)C1C=CC=CC(=O)OC2CC3OC4C5OC5(C)C(O)CC4(COC(=O)C(O)C(C)CCO1)C2(C)C31CO1 (stereo not drawn)	n	u	0.447µM	u
Oc1cccc2cccnc12	5.62µM	11.2µM!	3.55µM	12.6µM!
C[n+]1c2ccccc2nc2ccc(NCCO)cc21	n	n	n	12.6µM
CCOC(=O)CCCc1cc[c]([Sb](=[O])([OH])[OH])cc1	n	x	u	x
O=[N+]([O-])c1ccc(O)c([N+](=O)[O-])c1	n	n	n	n
CN1C(=O)c2ccccc2Sc2ccc(NC(=O)c3ccc(C(F)(F)F)cc3)cc21	n	u	n	u
O=C(Nc1ccc(Cl)c(C(F)(F)F)c1)C1CCCN(S(=O)(=O)c2cccc3cccnc23)C1 (stereo not drawn)	n	x	u	x
CCNc1cc(N2CCN(C)CC2)ccc1[N+](=O)[O-]	n	n[2.22 µM]	n	u
CC1=CC2OC3CC4OC(=O)C=CC=CC(C(C)O)OCC(O)C5(C)OC5C(=O)OCC2(CC1O)C4(C)C31CO1 (stereo not drawn)	n	0.112µM	0.159µM	u
OCCNc1c2c(nc3ccccc13)CCCC2	n	n	n	n
O=C(O)c1cccs1	n	x	n	x
CCOC(=O)Cn1cc(C=C2C(=O)N(C)C(=O)N(C)C2=O)c2ccccc21	n	n	7.08µM	n
CN1CCN(c2ccc([N+](=O)[O-])c(N/N=C3\CN4CCC3CC4)c2)CC1	n	n	n	10µM
C=C1CCN(C(CC(C)C)C(=O)Nc2ccc(OC)cc2)S(=O)(=O)c2ccccc21 (stereo not drawn)	n	x	u	x
c1ccc2nc3ccccc3cc2c1	n	x	u	x
SMILES	HepG2 viability	ATXN2 expr inh	TGFb SMAD3 inh	ATXN viability
Cc1cccc(NC(=O)Oc2ccc(Cl)c3cccnc23)c1	2.82µM	x	u	n
Cc1cc(N2CCCC2)ccc1C=C(C#N)C#N	n	n[11.3 µM]	n	n
CC(=O)O[C@H]1C[C@@H]2OC3C=C(C)CCC3(C)[C@@]1(C)[C@@]21CO1 (stereo partly drawn)	n	u	1.26µM	u
CCCCCCCCn1sccc1=O	n	25.1µM	5.62µM	x
Cc1oc2ccc(O)c(CN3CCCCCC3)c2c1C(=O)Nc1cccc(Cl)c1C	n	x	u	x
O=C1CN2CCOC2(c2ccccc2Cl)c2cc(Cl)ccc2N1 (stereo not drawn)	x	n	x	n
CN1C(=O)C(=Cc2cn(CC(=O)N3CCCC3)c3ccccc23)C(=O)N(C)C1=O	n	n	n	n
ClCCN(CCCl)/C(=C\c1ccccc1)c1ccnc2ccccc12	n	x	u	x

Compound activity as filed in PubChem.
